Each structure is given as a SMILES string. Compounds without any hit were thinned out: in the full panel of roughly 83,000, 20% have a hit.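 A percent growth of 40 corresponds to 60% growth inhibition; 0 means no net growth; -100 means all cells died. Active threshold: below 10.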 Unmarked numbers belong to inactive results. Calls of active or inactive are those of the source.

What all share (experiment): NCI-60 one-dose screen, 48 h (100 = growth as untreated, 0 = no growth, -100 = all killed)
What all share (conditions): 10 µM unless noted

For experiment [1], the system named is SR leukemia.
Experiment [2] deals with RPMI-8226 leukemia.
Experiment [3] has as its system OVCAR-8 ovarian.
Experiment [4] concerns OVCAR-5 ovarian.
The subject of experiment [5] is OVCAR-4 ovarian.
Experiment [6] concerns SK-OV-3 ovarian.
In experiment [7] the test system is IGROV1 ovarian.
The subject of experiment [8] is OVCAR-3 ovarian.
In experiment [9] the test system is HS 578T breast.
For experiment [10], the system named is NCI/ADR-RES ovarian.

For the compound `O=C(Nc1ccccc1)P(=O)(O)c1ccccc1`, the growth in experiment [1] is 98%; in experiment [2], 111%; in [3], 92.4%; in experiment [4] it was 92.9%; in experiment [5], 105%; in experiment [6], 113%. For the same compound, the growth in experiment [7] was 121%; in experiment [8], 104%; in [9], 107%; in experiment [10], 99.4%.
On to `O=C(C(=O)c1cc(Br)ccc1O)c1cc(Br)ccc1O`, for which the growth was 24.3% in [1]; 16.6% in [2]; 64.2% in experiment [3]; 93.4% in [4]; 42.2% in experiment [5]; 79.6% in [6]. In addition, the growth in experiment [7] is 32.3%; in experiment [8], 15.9%; in experiment [9] it was 38.8%; in experiment [10], 32.8%.
`N#Cc1ccccc1C#Cc1ccccc1C#Cc1ccc(OCCCCCCOc2ccc(C#Cc3ccccc3C#Cc3ccccc3C#N)cc2)cc1`: the growth in experiment [1] is 113%; in experiment [2], 108%; in experiment [3], 98.7%; in experiment [4], 96%; in experiment [5] it was 107%; in [6], 111%. The growth in [7] is -19% (active); in experiment [8], 126%; in experiment [9] it was 110%; in experiment [10] it was 104%.
On to `CN(C)c1ccc(-c2nc3ncc(Br)cc3o2)cc1`, for which the growth in [1] was 94.4%; in experiment [2], 74%; in experiment [3] it was 99.6%; in [4] it was 100%; in experiment [5] it was 113%; in [6], 94.8%. Further, the growth in experiment [7] was 17%; in experiment [8], 112%; in [9] it was 97.2%; in experiment [10] it was 88.4%.
Consider `CCN1CC2=C(Nc3nc(SC)[nH]c(=O)c3C2c2cc(OC)c(OC)c(OC)c2)/C(=C/c2cc(OC)c(OC)c(OC)c2)C1` (stereo not given), for which the growth in experiment [1] is 82.5%; in experiment [2] it was 96.7%; in [3], 94%; in experiment [4], 106%; in experiment [5], 95.9%; in experiment [6], 110%. The growth in experiment [7] was 120%; in experiment [8] it was 116%; in experiment [9] it was 111%; in experiment [10], 105%.
With `Cc1cnc2nc(-c3ccc(N(C)C)cc3)cn2c1`, the growth in experiment [1] was 100%; in experiment [2], 117%; in experiment [3], 103%; in experiment [4] it was 78.4%; in [5], 118%; in [6] it was 119%. Besides, the growth is -14.9% (active) in experiment [7], 107% in experiment [8], 109% in experiment [9] and 85.9% in [10].
As to `COc1ccc2c(c1)[n+](=O)c(/C=C/C(=O)c1cc(OC)c(OC)c(OC)c1)c(C)n2[O-]`, the growth was -10.6% (active) in experiment [1]; -45.8% (active) in experiment [2]; 3.84% (active) in [3]; 84% in experiment [4]; 62.8% in [5]; 102% in experiment [6]. Besides, the growth is 32.1% in [7], 19.4% in [8], 90.7% in experiment [9] and 52.8% in [10].
Consider `C[C@]12CCC(=O)C=C1CCC1C2[C@@H](O)C[C@@]2(C)C1CC[C@]2(O)C(=O)COC(=O)CCC(=O)O` (stereo not given in full), for which the growth is 105% in [1]; 63.6% in experiment [2]; 95.6% in experiment [3]; 99.4% in [4]; 102% in experiment [5]; 89% in experiment [6]. Besides, the growth in experiment [7] was 93.6%; in [8], 123%; in [9] it was 138%; in experiment [10] it was 95.7%.
`CC1=C([Se]CC(OC(=O)[C@@H](CSSC(C)(C)C)NC(=O)C(C)(C)C)C(=O)NCCCCCC(=O)OCc2ccccc2)C(=O)c2ccccc2C1=O` (stereo not given in full): the growth in experiment [1] was 29.2%; in [2], -11% (active); in [3], 8.55% (active); in experiment [4], -28.7% (active); in experiment [5], 14.5%; in experiment [6] it was -17.5% (active). Moreover, the growth in experiment [7] is -60.9% (active); in [8], 1.96% (active); in [9], 13.6%; in [10] it was -12.4% (active).
`COc1cc(Cl)cc(-c2nn(-c3cccc(NC(=O)c4cc(C(F)(F)F)cc(C(F)(F)F)c4)c3)cc2-c2ccncc2)c1`: the growth in experiment [1] is 41%; in experiment [2] it was 43.6%; in experiment [3], 55.4%; in experiment [4], 83%; in [5], 72.1%; in experiment [6] it was 83.4%. The growth is 100% in experiment [7], 25.5% in experiment [8], 81.1% in experiment [9] and 67.8% in experiment [10].
In the case of `Cc1ccc(C(=O)Cc2ccccc2)c(O)c1`, the growth in experiment [1] was 83%; in experiment [2], 115%; in [3] it was 104%; in [4], 99.1%; in experiment [5] it was 107%; in [6] it was 127%. The growth was 107% in experiment [7], 110% in experiment [8], 107% in experiment [9] and 108% in [10].
Consider `O=C1NCCc2c1noc2-c1ccccc1`, for which the growth in [1] is 103%; in [2] it was 113%; in experiment [3] it was 109%; in [4] it was 103%; in experiment [5] it was 114%; in experiment [6], 91.3%. The growth in [7] was 99.5%; in [8], 113%; in experiment [9], 111%; in experiment [10] it was 98.6%.
As to `O=C(Nc1cccc(-n2cc(-c3ccncc3)c(-c3cc(O)cc(Cl)c3)n2)c1)Nc1ccc(Cl)c(Cl)c1`, the growth in [1] is -21.4% (active); in experiment [2], -15.3% (active); in experiment [3] it was -14.8% (active); in experiment [4] it was -2.26% (active); in [5], 10.7%; in experiment [6], 13.2%. Besides, the growth in experiment [7] is 26%; in experiment [8] it was -47.4% (active); in experiment [9], -6.42% (active); in experiment [10], 12.8%.
`CCSc1nc(Nc2ccc(S(=O)(=O)Nc3ccon3)cc2)c(C#N)c(-c2cccc(Br)c2)n1`: the growth was 93.7% in experiment [1]; 79.3% in experiment [2]; 91.2% in experiment [3]; 89.6% in experiment [4]; 103% in experiment [5]; 99.1% in experiment [6]. Moreover, the growth in [7] is 122%; in experiment [8], 117%; in experiment [9], 105%; in experiment [10], 110%.
Consider `O=C(CNc1ccc2c(c1)C(=O)c1ccccc1C2=O)Nc1ccc2c(c1)C(=O)c1ccccc1C2=O`, for which the growth in experiment [1] was -8.94% (active); in [2], -36.6% (active); in experiment [3], -25.3% (active); in [4], -83.6% (active); in [5], -26.4% (active); in [6], -30.8% (active). Further, the growth was -72.9% (active) in [7], -99.8% (active) in experiment [8], -1.05% (active) in [9] and -40% (active) in experiment [10].
On to `O=C(Nc1ccccc1)c1cc(-n2cnc([N+](=O)[O-])c2)cc(-n2cnc([N+](=O)[O-])c2)n1`, for which the growth in experiment [1] was 84.2%; in experiment [2], 86.1%; in [3], 92.7%; in experiment [4], 109%; in experiment [5], 100%; in experiment [6], 104%. Further, the growth was 126% in [7], 105% in experiment [8], 96.7% in experiment [9] and 111% in experiment [10].
For `O=C1C(=O)/C(=C/c2ccccc2)CCCCCC/C1=C/c1ccccc1`, the growth is -13.5% (active) in experiment [1]; -33.5% (active) in [2]; 29.9% in experiment [3]; 114% in experiment [4]; 60.9% in experiment [5]; 98.2% in [6]. Besides, the growth in [7] is 5% (active); in experiment [8], 21%; in experiment [9] it was 81.4%; in experiment [10], 80.1%.
Turning to `COc1cnc2c(c1)C(=O)c1c-2n(CCCN2CCC(O)CC2)c(=O)c2cc(F)ccc12`, the growth in experiment [1] is 0.0108% (active); in experiment [2], -26.2% (active); in [3] it was -6.45% (active); in experiment [4], -8.07% (active); in [5], -0.215% (active); in experiment [6], -31.6% (active). Also, the growth was 1.69% (active) in experiment [7], -8.34% (active) in [8], 27.7% in [9] and 0.114% (active) in experiment [10].
For `COC(=O)[C@H](Cc1cn(C)cn1)NC(=O)[C@@H](NC(=O)Nc1cc(C(F)(F)F)cc(C(F)(F)F)c1)C(C)C`, the growth in experiment [1] was -33.5% [100 µM] (active); in experiment [2] it was -42.9% [100 µM] (active); in experiment [3] it was -80% [100 µM] (active); in experiment [4] it was -96.1% [100 µM] (active); in [5], -96.5% [100 µM] (active); in experiment [6] it was -100% [100 µM] (active). Moreover, the growth in experiment [7] was -70.9% [100 µM] (active); in experiment [8] it was -97.3% [100 µM] (active); in experiment [9], 0.492% [100 µM] (active); in [10] it was -21.6% [100 µM] (active).
For `CCOC(=O)C(C(=O)OCC)C1CCCCC1`, the growth in [1] was 97.3%; in experiment [2], 101%; in experiment [3] it was 102%; in experiment [4], 105%; in [5] it was 102%; in [6], 108%. Moreover, the growth in experiment [7] is 93.2%; in experiment [8], 110%; in [9] it was 109%; in [10], 109%.
For the compound `CC(=O)[C@H]1CC[C@H]2[C@@H]3C[C@H](C)C4=CC(=O)CC[C@]4(C)[C@H]3C(=O)C[C@]12C`, the growth in experiment [1] was 97.5%; in [2], 97.3%; in [3], 101%; in experiment [4] it was 103%; in [5] it was 102%; in experiment [6], 98%. Further, the growth in experiment [7] was 98.6%; in [8], 110%; in experiment [9], 103%; in experiment [10] it was 98.7%.
`COc1ccc2cc(C3=CC(=O)CCC3)ccc2c1`: the growth in [1] was 91.8%; in experiment [2], 92.6%; in experiment [3] it was 105%; in [4], 98.7%; in experiment [5], 104%; in experiment [6] it was 120%. Moreover, the growth in [7] was 104%; in [8], 106%; in experiment [9], 116%; in experiment [10], 95.6%.
Consider `CC(NNC(=S)N1CCCCCC1)c1ccc2ccccc2n1` (stereo not given), for which the growth in [1] is 34.5%; in [2], 56.1%; in experiment [3], 18.1%; in experiment [4], 50.3%; in [5] it was 30.2%; in [6], 50.9%. Moreover, the growth in experiment [7] is 19.3%; in experiment [8], 47.4%; in experiment [9], 78.5%; in experiment [10], 20.8%.
Consider `COc1cc(/C=C\C(C)=N\Nc2ccccc2)ccc1O`, for which the growth was 39.3% in [1]; 76.3% in [2]; 90.5% in experiment [3]; 84.7% in experiment [4]; 85.6% in experiment [5]; 121% in experiment [6]. The growth in [7] was 96%; in [8] it was 89.2%; in [9] it was 92.1%; in experiment [10], 77.4%.
`O=C1c2cc3c(cc2-c2c1c1ccc(Cl)cc1c(=O)n2CCCNCCO)OCO3`: the growth in experiment [1] was -43.8% (active); in experiment [2], -30.5% (active); in [3], -64.7% (active); in [4], -78.8% (active); in [5], -64.8% (active); in experiment [6], -8.64% (active). The growth in experiment [7] is -66.7% (active); in [8] it was -81.1% (active); in experiment [9], -49.6% (active); in [10] it was -51.1% (active).
Regarding `CCCCCN(CCCCC)CCCNc1c2c(nc3ccc(Cl)cc13)CCCC2`, the growth is 0.527% (active) in experiment [1]; 4.62% (active) in experiment [2]; 37.5% in experiment [3]; 41.2% in experiment [4]; 17.6% in [5]; 66.6% in experiment [6]. Also, the growth in experiment [7] is 17.5%; in experiment [8] it was 58.1%; in experiment [9], 71.6%; in experiment [10], 48.9%.

(Values after PubChem BioAssay (NCI).)
